The entries come from a sample that favours hits as a whole.
KDM5B inh – Primary screen for KDM5B Histone Demethylases FDH-coupled qHTS; KDM5B demethylase, FDH-coupled NADH fluorescence (FDH is formaldehyde dehydrogenase); Lysine-specific demethylase 5B (Homo sapiens), Q9UGL1; 220,000 tested, 2.6% active; Potency, µM (doses to about 57.7 µM), actives largely listed as inhibitors; active = well fitted inhibition curve with a large enough effect; also: 0% is about no effect; nearly all actives have a fitted effect of over 70% in size
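Inhibition is measured as reduced NADH fluorescence generation from FDH coupling to formaldehyde release. Truncated KDM5BΔAP at 200 nM final acts on H3K4me3 peptide (12.5 µM in substrate mix) in pH 7.5 HEPES buffer with Tween-20, 30 min, room temperature.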
The depositor's hits bear a star; i = inactive; ! = a repeat was not active. Potency is read from the fitted curve at half-maximal effect.

SMILES	KDM5B inh
CCCCNC(=O)CCCn1c(=O)c2ccccc2n(Cc2c(C)cc(C)cc2C)c1=O	i
Cc1ccsc1C(=O)N1CC[C@@H]2COCCN(Cc3cccnc3)[C@@H]2C1	i
Cc1[nH]c(SCC(=O)Nc2ccc(S(=O)(=O)N3CCCC3)cc2)nc1Cc1ccccc1	i
CCCCN1C(C)=NC(C(F)(F)F)(C(F)(F)F)C2=C1CC(C)(C)CC2=O	i
COc1ccc(CCNC(=O)C2COc3ccccc3C2)cc1OC (stereo not given)	i
COc1ccc(OC)c(NC(=O)CCn2cnnn2)c1	i
CCN(CC(=O)Nc1cc(Cl)ccc1C)C(=O)c1ccc(=O)n(Cc2ccccc2)n1	i
CCn1ncc(CN2C[C@@H](CO)[C@H](c3ccncc3)C2)c1C	i
Cc1ccc(-c2ccc3nnc(CNC(=O)CCC4CCCC4)n3n2)cc1	28.2µM*
CC(C)Cc1noc(CN(C)C(=O)CC2C(=O)NCCN2CC(C)C)n1 (stereo not given)	i
Cc1noc2c(N(C)C)cc(-c3cccnc3)nc12	i
COc1ccccc1CCc1nc(-c2nnn3c2COC(c2ccc(C)cc2)C3)no1 (stereo not given)	i
COCCn1cc2c3c(cccc31)CN(C(=O)c1cccc(C(F)(F)F)c1)CC2	28.2µM*
O=C(Cc1cccnc1)N1CCc2c(nc3cc(-c4ccccc4)[nH]n3c2=O)C1	28.2µM*
COc1ccc(-c2nc(N3CCOCC3)cc3c2CN(CC2CC2)C3=O)cn1	35.5µM*
O=C(NCCCN1CCCc2ccccc21)c1cccnc1N1CC2CC(C1)[C@H]1CCCC(=O)N1C2 (stereo not given in full)	28.2µM*
COc1ccc(OC)c(CN2CCC3OCCN(Cc4ccccc4F)C(=O)C3C2)c1 (stereo not given)	i
O=C(C1CC1)N1CCC(Cc2noc(-c3ccncc3)n2)C1 (stereo not given)	i
COc1ccccc1CN1CCc2nc(C(=O)Nc3nc(C)cs3)oc2CC1	i
Cc1ccccc1CCC1CCCN(C(=O)c2ccccc2-c2nn[nH]n2)C1 (stereo not given)	i
COc1ccc(S(=O)(=O)N2CCc3nn(CC4CC4)c(=O)n3CC2)cc1Cl	i
Fc1ccc(Cc2nc(-c3nnn4c3COC(c3ccc(Cl)cc3)C4)no2)cc1 (stereo not given)	i
Cc1ccc(-c2nc(CNC(=O)[C@@H]3CCC[C@H](N)C3)[nH]c2-c2ccccn2)cc1	28.2µM*
O=C(COc1ccc(F)cc1)NCC(c1ccc(Cl)cc1)N1CCCCC1 (stereo not given)	i
CCC(O)c1cc2n(n1)CCCN(C(=O)CCc1ccsc1)C2 (stereo not given)	i
SMILES	KDM5B inh
CNC(=O)[C@@H]1CN(Cc2ccccc2OC(F)(F)F)C[C@H]1CO	i
O=C1C(N2CCN(S(=O)(=O)c3cccc(Cl)c3)CC2)CCN1Cc1cccnc1 (stereo not given)	i
CCN(Cc1ccccc1)C(=O)CCC[C@@H]1[C@H]2CCCN3CCC[C@@H](CN1Cc1cccnc1)[C@@H]23	i
c1coc(-c2nc3ccncc3[nH]2)c1	31.6µM*!
O=C(NCc1c[nH]c2ncccc12)c1ccncc1	i
COc1ccc(NC(=O)N[C@H]2[C@H](O)[C@@H](N(C)CCc3ccccn3)[C@@H]3OC[C@H]2O3)cc1	i
O=c1oc2c(O)cccc2cc1-c1nc(-c2ccc(Cl)cc2)no1	i
COc1ccccc1CCC(=O)N[C@@H]1CN(c2ccncn2)C[C@H]1CO	i
CCc1nc2c(c(-c3ccc(Cl)cc3)n1)CCN(Cc1ccc(N(C)C)cc1)CC2	i
COc1ccc(-c2ncc(CN3CCOC(c4cccnc4)C3)cn2)cc1 (stereo not given)	22.4µM*
Cc1ccccc1CC(=O)N[C@@H]1CN(S(C)(=O)=O)C[C@H]1CN(C)C	i
CC(C)(C)c1ccc(C(=O)Nc2ccc(C(F)(F)F)oc2=O)cc1	i
O=C(CCC1CCCO1)NC1CCCCCC1 (stereo not given)	i
CN(Cc1cccc(C(F)(F)F)c1)Cc1nc(-c2ccccc2)no1	i
Cc1nc(-c2cccc(Cl)c2)n(CC(=O)NC(C)C)c(=O)c1CCO	i
CCOc1ccc(NC(C)=O)c(N)c1	i
Cc1noc(C)c1-c1cc2cc(CN(C)C)oc2c(Nc2ccncn2)n1	i
CCCNC(=O)NC1CCc2nn(CC3CC3)c(=O)n2CC1 (stereo not given)	i
S=C(NCCc1cccs1)Nc1ccc(Cl)cc1Cl	i
COC(=O)c1cn(CC(=O)NC2CC2)c2ccccc12	i
Cc1cc(C)cc(NC(=O)c2cc3n(n2)CC(c2ccc(Cl)cc2)OC3)c1 (stereo not given)	25.1µM*
CC1=C(C)CC(C(=O)N2CCc3ccccc3C2)C(C(=O)O)C1 (stereo not given)	i
CCc1noc(-c2cccn3c(CNC(=O)c4ccccc4F)nnc23)n1	31.6µM*
CCCn1ccc2c(OCC(=O)Nc3ccccc3C(=O)OCC)cccc2c1=O	i
CCCc1nn2c(=O)cc(COC(=O)C3CCCCC3)nc2s1	i
COC1CCCN(c2cc(-c3cccc(C(F)(F)F)c3)nc3c(C)noc23)C1 (stereo not given)	i
O=C(CCc1nc2ccccc2[nH]1)N1CCCC(Cc2noc(-c3ccccc3)n2)C1 (stereo not given)	i
Cc1ccc(Nc2nc(-c3ccncc3)cs2)cc1C	i
COc1ccccc1NS(=O)(=O)c1cc(-c2cnc(C)o2)ccc1C	i

Bioassay records (PubChem BioAssay)
